Compound activity (PubChem BioAssay)
Hits are enriched below; roughly 11% of the tested compounds scored in any of these assays.
3T3 cytotox: Cytotoxic Profiling in NIH 3T3 Cell Line of Diverse Libraries Using Quantitative High-Throughput Screening. 94,000 tested, 4.3% active. NIH 3T3 viability, CellTiter-Glo ATP luminescence, 48-72 h. Potency, µM (highest dose often 96.7 µM), most hits filed as inhibitors; also: nearly all actives have a fitted effect of over 55% in size
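Luminescent ATP readout (CellTiter-Glo, 10 min RT) after 48 or 72 hr compound exposure of NIH 3T3 cells seeded at 400 cells/well in 1536-well format; quantitative HTS.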
FLuc inh: Firefly luciferase inhibition profiling of diverse chemical library using quantitative high-throughput screening. 76,000 tested, 2.5% active. Luciferin 4-monooxygenase (Photinus pyralis), P08659. purified P. pyralis luciferase, luminescence, biochemical. Potency, µM (highest dose often 115 µM), hits mostly inhibitors; also: nearly all actives have a fitted effect of over 65% in size
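Luminescence read by CCD imaging after purified firefly luciferase (10nM final) was added to substrate buffer holding 10uM D-luciferin and 10uM ATP, pH 7.5, pre-dosed with compound.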
hNpr1 antagonist: Natriuretic polypeptide receptor (hNpr1) antagonism - Primary qHTS; HEK293 hNpr1 GloSensor cGMP, ANP-stimulated luminescence; Potency, µM (doses to about 46.3 µM), actives largely listed as inhibitors; 76,000 tested, 1.6% active; AID 1347048, 2019; calls by dose curve; also: nearly all actives have a fitted effect of over 60% in size
Target sequence (P16066 whole entry, looked up): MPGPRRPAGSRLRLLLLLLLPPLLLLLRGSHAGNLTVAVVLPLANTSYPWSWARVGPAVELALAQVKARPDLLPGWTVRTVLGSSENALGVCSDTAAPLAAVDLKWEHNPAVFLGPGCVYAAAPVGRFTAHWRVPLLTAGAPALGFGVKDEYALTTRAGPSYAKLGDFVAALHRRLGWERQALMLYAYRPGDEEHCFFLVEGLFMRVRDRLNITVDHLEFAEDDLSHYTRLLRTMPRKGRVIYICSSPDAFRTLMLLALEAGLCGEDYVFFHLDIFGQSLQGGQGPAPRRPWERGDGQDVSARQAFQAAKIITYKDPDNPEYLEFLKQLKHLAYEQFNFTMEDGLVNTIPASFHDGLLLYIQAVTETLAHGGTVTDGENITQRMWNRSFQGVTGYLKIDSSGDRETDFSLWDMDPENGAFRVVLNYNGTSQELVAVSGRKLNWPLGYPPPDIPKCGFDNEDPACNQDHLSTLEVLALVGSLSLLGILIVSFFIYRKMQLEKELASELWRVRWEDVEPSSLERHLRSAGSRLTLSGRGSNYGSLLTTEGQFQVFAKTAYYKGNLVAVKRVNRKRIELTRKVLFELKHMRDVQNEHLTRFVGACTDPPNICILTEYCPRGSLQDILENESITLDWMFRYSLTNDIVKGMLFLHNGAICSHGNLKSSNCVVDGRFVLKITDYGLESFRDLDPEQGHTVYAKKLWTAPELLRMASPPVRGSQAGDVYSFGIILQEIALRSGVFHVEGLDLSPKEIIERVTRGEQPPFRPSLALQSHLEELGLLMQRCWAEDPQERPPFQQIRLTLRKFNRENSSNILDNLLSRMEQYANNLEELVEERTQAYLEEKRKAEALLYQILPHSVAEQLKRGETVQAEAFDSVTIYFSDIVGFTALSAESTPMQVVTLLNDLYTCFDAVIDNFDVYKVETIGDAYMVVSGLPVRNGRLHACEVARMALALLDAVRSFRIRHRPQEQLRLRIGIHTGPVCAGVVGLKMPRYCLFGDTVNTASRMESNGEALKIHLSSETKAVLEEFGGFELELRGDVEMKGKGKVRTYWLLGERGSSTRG
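HEK293 cells stably expressing human Npr1 and cGMP GloSensor pGS-40F, loaded 2 h with 2% GloSensor reagent, given compound 30 min at room temperature. Luminescence read before and 20 min after 0.1 nM hNppA.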
HEK293 tox: Cytotoxic Profiling in HEK 293 Cell Line of Diverse Libraries Using Quantitative High-Throughput Screening; AID 1345083, 2018; HEK 293 viability, ATP luminescence (CellTiter-Glo), 48-72 h; 94,000 tested, 6.6% active; Potency, µM (series often up to 115 µM), actives largely listed as inhibitors; also: nearly all actives have a fitted effect of over 60% in size
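HEK 293 cells at 250 cells/well were exposed to compounds by pintool transfer for 48 or 72 hr at 37 degree Celsius, 5% CO2. Viability was read as ATP-coupled luminescence with CellTiter-Glo after 10 min at room temperature.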
Numbers stand for hits; . = inactive; ? = inconclusive; / = not tested or not shown. Unless noted, calls follow the shape of the dose curve; as a rule, active = well fitted curve in the direction sought with a large enough effect; inconclusive = small, poorly fitted or top-dose-only effect, or another doubt; inactive = no such curve, though single readings can be large; an effect the other way counts as inactive or inconclusive.

SMILES	3T3 cytotox	FLuc inh	hNpr1 antagonist	HEK293 tox
CSc1ccc(-c2cccc(CN3CCC(N[S+](=O)([O-])c4cccc(C(F)(F)F)c4)CC3)c2)cc1	10µM	/	/	12.6µM
COc1c(C)cc(NC(=O)c2ccc(CN3CCC(O)CC3)cc2)cc1C	?	.	.	?
O=C1Nc2ccc(-c3cccc(C(F)(F)F)c3)cc2C(=O)N2CCN(C(=O)c3ccco3)C[C@@H]12	?	.	.	39.8µM
Cc1ccc(CN2C(=O)NC3(CCCN(C(=O)c4cc5ccccc5[nH]4)C3)C2=O)cc1 (stereo not drawn)	?	?	.	?
COc1ccc(N2CCN(c3nc(C(=O)N4CCC(C)CC4)cs3)CC2)cc1	40µM	?	?	40µM
Cn1cc(CN2CCN(c3cnccn3)CC2)c(-c2ccc(C3CCCCC3)cc2)n1	79µM	22µM	.	25µM
COC(=O)c1cccc(NC(=O)c2ccc3c(c2)N(C)C2CCCCN2C3=O)c1 (stereo not drawn)	?	?	.	?
CCNC(=O)OC1CN(C(=O)c2ccc(C(F)(F)F)cc2)CCC(=O)N(C)c2ccccc21 (stereo not drawn)	.	/	/	?
O=C(NC1CC1)C1CCCN(c2nccc(Nc3ccccc3F)n2)C1 (stereo not drawn)	89.1µM	/	/	?
COc1cccc(CN2Cc3nc(-c4cccc(NC(C)=O)c4)ccc3OCC2=O)c1	?	.	.	79µM
c1ccc(CN2CCC[C@H]2c2nc(-c3ccc(OC4CCCCC4)nc3)no2)nc1	44.7µM	?	?	63.1µM
COc1ccc(-c2ccccc2NC(=O)C2CCCN(Cc3cccnc3)C2)cc1 (stereo not drawn)	.	.	.	.
Cn1cc(C(=O)N2CCC(N(Cc3ccccc3)C3CCOCC3)CC2)cn1	.	.	.	.
Cc1cc(CN2CCC3(C2)C(=O)N(Cc2ccccc2)c2ccccc23)no1 (stereo not drawn)	?	.	.	50µM
COC(=O)[C@@H]1Cc2c([nH]c3ccccc23)[C@H]2C[C@@H](NCCN(C)C)C[C@@H](c3ccc(F)cc3)N21	14µM	.	.	20µM
CN(C)[S+](=O)([O-])c1ccc2c(c1)OCCN(Cc1ccccc1F)C2	?	.	.	?
CSc1ccc(-c2cccc(C(=O)NCC(=O)N3CCN(c4ncccn4)CC3)c2)cc1	?	/	/	22µM
Cc1nn2c(c1-c1ccccc1N1CCCC1)N(C(=O)COc1ccccc1)CCC2	?	.	.	71µM
O=C(Cc1ccccc1)N1CC(c2noc(COc3ccccc3)n2)C1	.	/	/	?
O=C(Nc1ccc(Cl)cc1)N1CCC(c2nn(-c3ccc(F)cc3)c(=O)[nH]2)CC1	?	.	.	?
COc1ccc(CNC(=O)c2noc(-c3ccc4c(c3)OCO4)n2)cc1	?	32µM	.	?
COc1ccc(NC(=O)Nc2cccn3nc(C)nc23)cc1	?	17.8µM	.	?
COc1ccc2nc(C[C@@H]3C[C@@H](C(C)C)[C@H](CNCc4ccccn4)C=C3C)[nH]c2c1	?	.	.	79µM
CO[C@H]1CN(C2CCN(C(=O)Nc3ccccc3F)CC2)[C@H]1c1ccncc1	.	/	/	.
Cc1ccc(C(=O)N2CC3(C2)NC(=O)c2ccccc2O3)cc1	?	.	.	?
SMILES	3T3 cytotox	FLuc inh	hNpr1 antagonist	HEK293 tox
CC(C)(CN1CCOCC1)NC(=O)c1csc2nc(-c3ccc(F)cc3)cn12	.	.	.	?
Cc1nn(-c2ccccc2)c2c1C(C(C)C)N(C1CCCN(C(=O)Cc3cccc(Cl)c3)C1)C2=O (stereo not drawn)	?	/	/	28.2µM
O=C1Nc2ccc(-c3cccc(C(F)(F)F)c3)cc2C(=O)N2CCN(C(=O)NC3CCCCC3)C[C@H]12	?	.	.	35.5µM
O=C([C@@H]1C[C@H](F)CN1C(=O)c1ccoc1)N1CCCCC1	.	.	.	.
O=C(NC1CN(c2ccnc3ccnn23)C1)c1ccc(Cl)cc1	?	/	/	.
O=C1NC2(CN(Cc3ccccc3C(F)(F)F)C2)Oc2ccccc21	?	.	.	40µM
Cc1cccc(CN2CCCC3(CCN(c4cc(C)c5ccccc5n4)C3)C2=O)c1 (stereo not drawn)	?	.	.	35µM
COCCNC(=O)[C@H]1C[C@H](Oc2ccccc2)CN1C(=O)c1cccc(OC)c1	.	.	.	.
O=C(c1cccnc1)N1CC(CNc2ccccc2)C2(C1)CN(c1ccccc1)C2 (stereo not drawn)	?	.	.	?
CC(=O)c1ccc(NC(=O)Cn2ccn3nc4c(c3c2=O)CCCC4)cc1	.	.	.	.
c1nc2c([nH]1)CN(Cc1ccc(OCCCN3CCOCC3)cc1)CC2	.	.	.	.
CC(C)C[C@@H]1N[C@H](C(=O)NC(C)C)Cc2cn(Cc3ccncc3)c3cccc1c23	32µM	.	?	?
CCC(=O)N1CCc2c(C(=O)NCc3ccc(OC)cc3)cccc21	.	.	.	.
O=C1c2cnc(-c3cncnc3)nc2OCCN1c1cccc(C(F)(F)F)c1	40µM	.	.	.
COc1ccc(Cn2c3c(c(=O)n2Cc2ccccc2)CCN(C(=O)c2cccc(N(C)C)c2)C3)cc1	?	.	.	.
COc1ccc(NC(=O)N2CCc3c(C(=O)NC(C)C)cccc32)cc1	?	0.282µM	2.51µM	25.1µM
COCCN1CCCCCC(O)c2cc(C(=O)N(C)Cc3ccc(N4CCCCC4)cc3)ccc21 (stereo not drawn)	40µM	.	.	?
O=C1NC2(CCCN(C(=O)c3ccccc3F)C2)COc2ccccc21 (stereo not drawn)	?	.	13µM	35µM
O=C1CC(c2ccccc2)N(Cc2ccncc2)CCCN(S(=O)(=O)c2cccc(F)c2)CCN1 (stereo not drawn)	?	.	.	45µM
COCC1CN(C)CC12CCN(Cc1cc(Br)ccc1F)CC2 (stereo not drawn)	?	.	.	?
COc1ccc(CN2CC(N(C)c3ccccc3C)C2)cc1	79µM	/	/	?
COc1ccc(S(=O)(=O)N[C@H]2C[C@@H](c3nc(Cc4ccccc4)no3)N(C)C2)cc1	.	.	.	?
Cn1ccnc1CN1C(=O)CO[C@H]2CN(CCCc3ccccc3)C[C@H]21	112µM	.	.	?
Cc1cc(N2CCC3(CCCN(C)C3=O)C2)nc(-c2ccccc2O)n1 (stereo not drawn)	?	.	.	?
Cc1nn(-c2ccccc2)c2c1C(C(C)C)N(C1CCN(C(=O)Nc3ccccc3)C1)C2=O (stereo not drawn)	?	/	/	.
COc1ccccc1CC(=O)Nc1ccc2c(N3CCCCC3)ncnc2c1	?	.	?	25µM
CCCNC(=O)N1C[C@@H](Oc2ccccc2)C[C@@H]1C(=O)NC	.	.	.	.
CN1C[C@@H](NC(=O)Nc2ccccc2)C[C@H]1c1nc(-c2ccc(F)cc2)no1	?	.	?	56.2µM
O=C(c1cc2n(n1)CC(c1ccc3c(c1)OCO3)OC2)N1CCN(c2ccccc2)CC1 (stereo not drawn)	?	.	?	?
CNC(=O)c1cc(C)nc2onc(C3CCCN3C(=O)Nc3ccccc3)c12 (stereo not drawn)	.	/	/	.
